From PubChem BioAssay (Tox21)
Inconclusive results are not listed. Activity calls are given as the source filed them. Calls come from the whole dose curve; as a rule, active = well fitted curve in the direction sought with a large enough effect in the repeat runs; inconclusive = weak or mixed curves; inactive = no such curve, though single readings can be large; an effect the other way counts as inactive or inconclusive.

Assays:
[1] = target: Nuclear receptor subfamily 1 group I member 2 (Homo sapiens) (UniProt O75469); test: Human pregnane X receptor (PXR) small molecule agonists, qHTS assay (AID 1346982); note: nearly all actives have a fitted effect of over 35% in size
How it was run: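 Compound-induced hPXR transactivation of a CYP3A4 luciferase reporter was scored in HepG2 PXR-Luc cells over 24 hr at 37 C, 5% CO2, by luminescence.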

[2] = target: Cytochrome P450 2D6 (Homo sapiens) (UniProt P10635); test: Cytochrome P450 Family 2 Subfamily D Member 6 (CYP2D6) small molecule antagonists: luciferase reporter qHTS assay (AID 1671196); note: nearly all actives have a fitted effect of over 50% in size; note: potency is the fitted concentration of half-maximal effect; for activity change, negative = inhibition: series mostly up to about 120 µM
How it was run: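 Each well received CYP2D6 with its proluciferin substrate and chemical, sat 10 min, then got NADPH regeneration solution for 1 h at room temperature. Luminescence in RLU served as the activity measure.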

[3] = target: Cytochrome P450 2C19 (Homo sapiens) (UniProt P33261); test: Cytochrome P450 Family 2 Subfamily C Member 19 (CYP2C19) small molecule antagonists: luciferase reporter qHTS assay (AID 1671197); note: nearly all actives have a fitted effect of over 65% in size; note: potency is the fitted concentration of half-maximal effect; for activity change, negative = inhibition: series mostly up to about 120 µM
How it was run: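 Enzyme-substrate mix with proluciferin substrate (P450-Glo CYP2C19 system) preincubated with compounds 10 min at room temperature; NADPH regeneration solution added, 37C for 1 h; detection reagent stops reaction, luminescence read after 20 min. Ketoconazole positive control.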

[4] = target: Cytochrome P450 2C9 (Homo sapiens) (UniProt P11712); test: Cytochrome P450 Family 2 Subfamily C Member 9 (CYP2C9) small molecule antagonists: luciferase reporter qHTS assay (AID 1671198); note: nearly all actives have a fitted effect of over 50% in size; note: potency is the fitted concentration of half-maximal effect; for activity change, negative = inhibition: series mostly up to about 120 µM
How it was run: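 Enzyme-substrate mix preincubated with compound 10 min at room temperature; reaction started with NADPH regeneration solution, 1 h 37C. Luminescent luciferin product read after 20 min detection reagent.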

[5] = target: Cytochrome P450 1A2 (Homo sapiens) (UniProt P05177); test: Cytochrome P450 Family 1 Subfamily A Member 2 (CYP1A2) small molecule antagonists: luciferase reporter qHTS assay (AID 1671199); note: nearly all actives have a fitted effect of over 50% in size; note: potency is the fitted concentration of half-maximal effect; for activity change, negative = inhibition: series mostly up to about 120 µM
How it was run: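 Enzymatic CYP1A2 assay, human, luminescent: 10 min compound–enzyme–substrate preincubation, 1 h NADPH-dependent turnover, 20 min detection step, room temperature throughout. Reduced light indicates lower CYP1A2 activity.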

[6] = target: Voltage-gated inwardly rectifying potassium channel KCNH2 (Homo sapiens) (UniProt Q12809); test: Human Ether-a-go-go-Related Gene (hERG) channel small molecule antagonists: fluorescence cell-based qHTS assay (AID 1671200); note: nearly all actives have a fitted effect of over 50% in size; note: potency is the fitted concentration of half-maximal effect;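 for activity change, negative = inhibition: hERG-expressing U2OS cells given a thallium stimulus after FluxOR II dye loading; series mostly up to about 77 µM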
How it was run: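 hERG-U2OS cells plated overnight at 37 C, loaded with FluxOR II dye 1 h at RT in dark; after 10 min, thallium stimulus added. Fluorescence (480/540 nm) read kinetically for 2 min at 1 s intervals.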

[7] = target: Cytochrome P450 3A4 (Homo sapiens) (UniProt P08684); test: Cytochrome P450 Family 3 Subfamily A Member 4 (CYP3A4) small molecule antagonists: luciferase reporter qHTS assay (AID 1671201); note: nearly all actives have a fitted effect of over 50% in size; note: potency is the fitted concentration of half-maximal effect; for activity change, negative = inhibition: series mostly up to about 120 µM
How it was run: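 P450-Glo CYP3A4 luminescent assay: compounds preincubated 10 min at room temperature with enzyme and proluciferin substrate, NADPH regeneration added, 1 h room-temperature reaction, stopped with luciferin detection reagent; luminescence read after 20 min. Ketoconazole positive control.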
% is set by controls: 0 for no effect and ±100 for the full control effect.

Sequence of Voltage-gated inwardly rectifying potassium channel KCNH2 (Homo sapiens) (Q12809 whole entry, looked up): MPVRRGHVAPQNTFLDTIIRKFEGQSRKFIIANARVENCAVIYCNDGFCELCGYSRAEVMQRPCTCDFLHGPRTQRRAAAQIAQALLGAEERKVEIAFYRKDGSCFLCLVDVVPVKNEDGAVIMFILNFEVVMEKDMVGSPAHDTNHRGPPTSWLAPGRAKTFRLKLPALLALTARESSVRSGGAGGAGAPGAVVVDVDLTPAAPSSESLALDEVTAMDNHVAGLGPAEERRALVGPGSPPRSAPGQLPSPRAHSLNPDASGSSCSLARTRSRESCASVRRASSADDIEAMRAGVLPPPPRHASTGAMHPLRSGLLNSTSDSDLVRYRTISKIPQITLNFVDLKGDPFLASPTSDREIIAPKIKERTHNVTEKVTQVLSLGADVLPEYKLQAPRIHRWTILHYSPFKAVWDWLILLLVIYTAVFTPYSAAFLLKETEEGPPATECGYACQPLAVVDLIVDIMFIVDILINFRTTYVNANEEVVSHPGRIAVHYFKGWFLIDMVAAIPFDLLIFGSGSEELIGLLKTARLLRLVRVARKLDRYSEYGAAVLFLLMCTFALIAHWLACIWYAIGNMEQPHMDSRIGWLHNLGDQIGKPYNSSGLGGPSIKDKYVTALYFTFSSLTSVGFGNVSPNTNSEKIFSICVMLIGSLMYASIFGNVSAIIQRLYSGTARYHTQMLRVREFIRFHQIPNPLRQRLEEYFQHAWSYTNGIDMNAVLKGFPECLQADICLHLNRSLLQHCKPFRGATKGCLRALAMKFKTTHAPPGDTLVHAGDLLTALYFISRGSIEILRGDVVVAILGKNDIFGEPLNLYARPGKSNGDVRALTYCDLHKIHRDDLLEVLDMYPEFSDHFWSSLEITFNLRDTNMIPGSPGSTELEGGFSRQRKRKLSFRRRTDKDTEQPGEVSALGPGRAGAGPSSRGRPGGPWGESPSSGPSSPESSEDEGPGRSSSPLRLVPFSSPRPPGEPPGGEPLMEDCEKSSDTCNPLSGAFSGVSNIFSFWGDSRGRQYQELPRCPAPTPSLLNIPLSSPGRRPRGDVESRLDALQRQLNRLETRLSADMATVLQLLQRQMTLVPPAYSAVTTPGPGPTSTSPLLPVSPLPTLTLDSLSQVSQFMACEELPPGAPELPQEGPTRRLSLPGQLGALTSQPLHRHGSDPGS
Sequence of Cytochrome P450 2C19 (Homo sapiens) (P33261 whole entry, looked up): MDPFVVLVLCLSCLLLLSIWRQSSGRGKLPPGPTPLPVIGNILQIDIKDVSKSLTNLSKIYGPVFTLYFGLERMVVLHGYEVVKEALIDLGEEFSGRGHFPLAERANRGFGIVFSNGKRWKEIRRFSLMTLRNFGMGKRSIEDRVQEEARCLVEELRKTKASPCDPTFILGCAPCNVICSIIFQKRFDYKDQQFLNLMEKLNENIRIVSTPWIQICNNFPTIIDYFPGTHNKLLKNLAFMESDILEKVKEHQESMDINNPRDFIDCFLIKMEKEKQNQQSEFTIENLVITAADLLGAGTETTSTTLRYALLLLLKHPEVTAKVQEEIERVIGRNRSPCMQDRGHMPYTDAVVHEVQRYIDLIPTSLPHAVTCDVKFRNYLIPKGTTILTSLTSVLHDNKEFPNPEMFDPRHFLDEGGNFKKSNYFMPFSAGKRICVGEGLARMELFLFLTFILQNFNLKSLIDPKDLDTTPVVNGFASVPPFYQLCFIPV
Sequence of Cytochrome P450 2D6 (Homo sapiens) (P10635 whole entry, looked up): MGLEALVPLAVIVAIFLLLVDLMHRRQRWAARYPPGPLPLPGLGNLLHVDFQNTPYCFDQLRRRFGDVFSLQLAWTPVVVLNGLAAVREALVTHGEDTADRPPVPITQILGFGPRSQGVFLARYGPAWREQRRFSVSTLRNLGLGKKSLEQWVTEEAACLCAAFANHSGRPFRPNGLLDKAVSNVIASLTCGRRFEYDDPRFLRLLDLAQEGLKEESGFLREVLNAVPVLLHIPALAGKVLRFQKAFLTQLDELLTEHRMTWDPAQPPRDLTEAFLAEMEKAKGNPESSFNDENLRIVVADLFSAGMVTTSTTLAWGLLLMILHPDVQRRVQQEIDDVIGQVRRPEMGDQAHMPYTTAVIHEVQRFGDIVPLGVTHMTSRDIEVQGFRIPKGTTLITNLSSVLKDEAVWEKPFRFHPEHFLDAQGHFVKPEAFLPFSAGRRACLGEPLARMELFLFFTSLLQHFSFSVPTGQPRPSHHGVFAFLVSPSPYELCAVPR
Sequence of Cytochrome P450 2C9 (Homo sapiens) (P11712 whole entry, looked up): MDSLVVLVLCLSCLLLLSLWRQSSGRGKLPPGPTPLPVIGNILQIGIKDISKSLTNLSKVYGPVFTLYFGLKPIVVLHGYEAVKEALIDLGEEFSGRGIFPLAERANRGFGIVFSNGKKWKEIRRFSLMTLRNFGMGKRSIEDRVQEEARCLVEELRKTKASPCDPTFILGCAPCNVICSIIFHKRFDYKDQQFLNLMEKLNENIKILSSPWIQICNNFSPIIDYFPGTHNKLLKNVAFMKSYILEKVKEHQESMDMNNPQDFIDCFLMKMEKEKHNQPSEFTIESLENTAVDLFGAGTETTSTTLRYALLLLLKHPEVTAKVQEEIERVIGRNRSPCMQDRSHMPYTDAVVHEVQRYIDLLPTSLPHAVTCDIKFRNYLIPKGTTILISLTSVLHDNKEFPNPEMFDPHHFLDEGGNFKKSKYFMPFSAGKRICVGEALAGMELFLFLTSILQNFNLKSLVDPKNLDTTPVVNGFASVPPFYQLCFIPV
Sequence of Cytochrome P450 3A4 (Homo sapiens) (P08684 whole entry, looked up): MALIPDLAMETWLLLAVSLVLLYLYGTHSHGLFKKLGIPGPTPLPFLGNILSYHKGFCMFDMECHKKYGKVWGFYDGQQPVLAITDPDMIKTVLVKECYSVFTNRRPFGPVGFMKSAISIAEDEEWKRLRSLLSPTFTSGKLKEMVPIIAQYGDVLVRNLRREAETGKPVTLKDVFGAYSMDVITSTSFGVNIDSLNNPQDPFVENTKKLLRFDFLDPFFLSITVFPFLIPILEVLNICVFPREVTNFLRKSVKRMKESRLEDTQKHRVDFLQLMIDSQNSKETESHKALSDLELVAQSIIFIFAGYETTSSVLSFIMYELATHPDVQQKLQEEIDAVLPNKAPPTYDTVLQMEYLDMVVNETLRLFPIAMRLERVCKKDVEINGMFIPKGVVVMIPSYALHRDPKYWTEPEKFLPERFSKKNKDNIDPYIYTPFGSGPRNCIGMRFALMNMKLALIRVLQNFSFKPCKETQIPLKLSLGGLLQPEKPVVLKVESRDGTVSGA
Sequence of Nuclear receptor subfamily 1 group I member 2 (Homo sapiens) (O75469 whole entry, looked up): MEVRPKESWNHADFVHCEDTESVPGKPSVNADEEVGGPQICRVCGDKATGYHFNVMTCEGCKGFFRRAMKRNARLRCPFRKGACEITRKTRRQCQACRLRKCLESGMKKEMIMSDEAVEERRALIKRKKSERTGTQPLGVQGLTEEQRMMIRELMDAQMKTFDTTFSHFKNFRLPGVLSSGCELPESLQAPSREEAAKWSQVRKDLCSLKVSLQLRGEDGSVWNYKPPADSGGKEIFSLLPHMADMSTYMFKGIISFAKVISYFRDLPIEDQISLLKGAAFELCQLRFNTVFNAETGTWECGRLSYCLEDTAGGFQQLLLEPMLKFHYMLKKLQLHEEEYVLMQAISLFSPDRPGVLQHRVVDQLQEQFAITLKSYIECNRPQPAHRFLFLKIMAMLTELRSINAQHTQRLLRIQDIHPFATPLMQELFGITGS
Sequence of Cytochrome P450 1A2 (Homo sapiens) (P05177 whole entry, looked up): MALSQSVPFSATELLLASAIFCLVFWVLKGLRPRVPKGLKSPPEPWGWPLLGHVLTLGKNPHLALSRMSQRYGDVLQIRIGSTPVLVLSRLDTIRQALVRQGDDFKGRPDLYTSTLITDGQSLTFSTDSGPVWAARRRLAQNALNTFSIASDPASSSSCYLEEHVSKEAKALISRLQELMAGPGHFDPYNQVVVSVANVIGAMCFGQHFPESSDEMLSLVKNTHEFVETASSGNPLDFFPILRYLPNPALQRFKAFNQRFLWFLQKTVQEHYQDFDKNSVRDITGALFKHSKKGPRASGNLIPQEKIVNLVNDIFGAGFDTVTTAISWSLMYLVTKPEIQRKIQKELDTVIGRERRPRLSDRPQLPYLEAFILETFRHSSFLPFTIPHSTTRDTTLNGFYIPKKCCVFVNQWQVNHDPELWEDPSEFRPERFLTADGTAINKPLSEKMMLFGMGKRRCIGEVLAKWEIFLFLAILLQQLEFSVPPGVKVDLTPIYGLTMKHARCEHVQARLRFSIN

O=C1NC2NC(=O)NC2N1 (centres undefined)
inactive: Potency [1] | Potency [2] | Potency [3] | Potency [4] | Potency [6]
active: Potency [5] 35.6 µM

O=P(O)(O)OCC(O)CO (centres undefined)
inactive: Potency [1] | Potency [2] | Potency [3] | Potency [4] | Potency [5] | Potency [6] | Potency [7]

CCCCCCCC/C=C\CCCCCCCC(=O)OC[C@@H](O)[C@H]1OC[C@H](O)[C@H]1O
active: Potency [4] 31.7 µM
inactive: Potency [1] | Potency [2] | Potency [3] | Potency [5] | Potency [6] | Potency [7]

CCCCCCCCCCCCCCCCI
inactive: activation [1] 0.718% [at 19 µM] | activity change, negative = inhibition [2] -2.1% [at 23.6 µM] | activity change, negative = inhibition [3] -28.1% [at 23.6 µM] | activity change, negative = inhibition [4] -1.09% [at 23.6 µM] | activity change, negative = inhibition [5] -13.6% [at 23.6 µM] | activity change, negative = inhibition [6] 0.683% [at 15.8 µM] | activity change, negative = inhibition [7] -0.102% [at 23.6 µM]

CO[Si](CCCS)(OC)OC
inactive: Potency [1] | Potency [2] | Potency [3] | Potency [4] | Potency [5] | Potency [6]

CCC(C)N (centres undefined)
inactive: Potency [1] | Potency [2] | Potency [3] | Potency [4] | Potency [5] | Potency [6]

CC(C)C(=O)Nc1cccc(C(F)(F)F)c1
inactive: Potency [1] | Potency [2] | Potency [3] | Potency [4] | Potency [6] | Potency [7]
active: Potency [5] 7.76 µM

Cc1ccc(C(=O)C(=O)O)cc1C
active: Potency [5] 30.9 µM
inactive: Potency [1] | Potency [2] | Potency [3] | Potency [4] | Potency [6] | Potency [7]

O=S(=O)(O)SSS(=O)(=O)O
active: Potency [3] 35.6 µM | Potency [4] 71 µM | Potency [5] 44.8 µM
inactive: Potency [1] | Potency [2] | Potency [6] | Potency [7]

Cc1nc(C)nc(N2C[C@@H](C)N(c3ccnc([C@@H](C)O)n3)[C@@H](C)C2)n1
inactive: Potency [1] | Potency [2] | Potency [3] | Potency [4] | Potency [5] | Potency [6] | Potency [7]

C1=C\CC/C=C\CC/1
inactive: Potency [1] | Potency [2] | Potency [3] | Potency [4] | Potency [5] | Potency [6] | Potency [7]

C=CCOc1cc(Cl)ccc1C(=O)NCCN(CC)CC
inactive: Potency [1] | Potency [4]
active: Potency [2] 0.275 µM | Potency [3] 6.92 µM | Potency [5] 2.57 µM | Potency [6] 9.52 µM | Potency [7] 17.4 µM

CCOC(=O)C(C)(C)C
inactive: Potency [1] | Potency [2] | Potency [3] | Potency [4] | Potency [5] | Potency [7]

O=C(O)CCNC(=O)c1ccccc1
inactive: Potency [1] | Potency [2] | Potency [3] | Potency [4] | Potency [5] | Potency [7]

C=C(C)[C@@H]1CC[C@@H](C)C[C@@H]1O
inactive: Potency [1] | Potency [2] | Potency [3] | Potency [4] | Potency [6] | Potency [7]
active: Potency [5] 39.9 µM

N#CCCOCCOCCC#N
inactive: Potency [1] | Potency [2] | Potency [3] | Potency [4] | Potency [7]
active: Potency [5] 39.9 µM

O=C1c2ccccc2-c2ccccc21
inactive: Potency [1] | Potency [2] | Potency [6] | Potency [7]
active: Potency [3] 57.9 µM | Potency [4] 65 µM | Potency [5] 0.58 µM

CC(=O)OC(C)(C)Cc1ccccc1
inactive: Potency [1] | Potency [2] | Potency [3] | Potency [4] | Potency [5] | Potency [6] | Potency [7]

C[CH2][Ge]([Cl])([CH2]C)[CH2]C
inactive: Potency [1] | Potency [2] | Potency [3] | Potency [4] | Potency [5] | Potency [7]

C=CCCCCCCCCCCC
inactive: activation [1] -8.11% [at 8.39 µM] | activity change, negative = inhibition [2] -22.8% [at 10.5 µM] | activity change, negative = inhibition [3] 11.6% [at 10.5 µM] | activity change, negative = inhibition [4] -1.77% [at 10.5 µM] | activity change, negative = inhibition [5] -6.04% [at 10.5 µM] | activity change, negative = inhibition [6] 6.79% [at 6.97 µM] | activity change, negative = inhibition [7] 4% [at 10.5 µM]

O=S1(=O)CCCC1
inactive: Potency [1] | Potency [2] | Potency [3] | Potency [4] | Potency [7]
active: Potency [5] 40.2 µM

CC(CC(=O)O)CC(C)(C)C (centres undefined)
inactive: Potency [1] | Potency [2] | Potency [3] | Potency [4] | Potency [5] | Potency [6] | Potency [7]

CCCCCN(CCCOC)C(=O)C(CCC(=O)O)NC(=O)c1ccc(Cl)c(Cl)c1 (centres undefined)
inactive: Potency [1] | Potency [2] | Potency [3] | Potency [6] | Potency [7]
active: Potency [4] 13.8 µM | Potency [5] 30.9 µM

CC(=O)OCCCc1ccccc1
inactive: Potency [1] | Potency [2] | Potency [3] | Potency [4] | Potency [5] | Potency [6] | Potency [7]

COC(/C=C(\C)CCC=C(C)C)OC
inactive: Potency [1] | Potency [2] | Potency [3] | Potency [4] | Potency [5] | Potency [6] | Potency [7]

CCCOC(=O)CCCCC(=O)OCCC
inactive: Potency [1] | Potency [2] | Potency [6] | Potency [7]
active: Potency [3] 20 µM | Potency [4] 20 µM | Potency [5] 22.4 µM
